Here are results for ten compounds from PubChem BioAssay.

Experiment [1] deals with Protein Mdm4 (Homo sapiens) + E3 ubiquitin-protein ligase Mdm2 (Homo sapiens) (UniProt O15151+Q00987). In words: human Mdm2/MdmX binding disruption – cell-based, luminescence, single concentration, set 2, confirmation (AID 504601;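 active = mean inhibition of the luminescence signal across two replicates at or above 26 percent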). Particulars: SaOS-2 split-luciferase Mdm2/MdmX complementation, at 8 µM, stronger effect = higher value.
Chain of Protein Mdm4 (Homo sapiens) + E3 ubiquitin-protein ligase Mdm2 (Homo sapiens) (O15151 whole entry, looked up): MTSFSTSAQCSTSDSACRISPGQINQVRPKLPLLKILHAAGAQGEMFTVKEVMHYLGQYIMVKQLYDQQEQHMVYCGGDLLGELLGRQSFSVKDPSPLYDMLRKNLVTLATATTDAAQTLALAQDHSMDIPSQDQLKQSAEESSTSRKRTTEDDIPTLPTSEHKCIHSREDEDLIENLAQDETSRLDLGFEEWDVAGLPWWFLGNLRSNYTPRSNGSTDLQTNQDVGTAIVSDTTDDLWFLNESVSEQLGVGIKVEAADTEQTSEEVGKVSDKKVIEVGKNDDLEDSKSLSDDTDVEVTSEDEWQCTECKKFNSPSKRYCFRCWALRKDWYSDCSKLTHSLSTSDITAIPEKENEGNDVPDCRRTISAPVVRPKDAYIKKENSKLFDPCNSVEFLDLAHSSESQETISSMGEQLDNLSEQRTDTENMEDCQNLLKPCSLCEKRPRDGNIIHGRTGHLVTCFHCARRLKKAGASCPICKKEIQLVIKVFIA
Chain of Protein Mdm4 (Homo sapiens) + E3 ubiquitin-protein ligase Mdm2 (Homo sapiens) (Q00987 whole entry, looked up): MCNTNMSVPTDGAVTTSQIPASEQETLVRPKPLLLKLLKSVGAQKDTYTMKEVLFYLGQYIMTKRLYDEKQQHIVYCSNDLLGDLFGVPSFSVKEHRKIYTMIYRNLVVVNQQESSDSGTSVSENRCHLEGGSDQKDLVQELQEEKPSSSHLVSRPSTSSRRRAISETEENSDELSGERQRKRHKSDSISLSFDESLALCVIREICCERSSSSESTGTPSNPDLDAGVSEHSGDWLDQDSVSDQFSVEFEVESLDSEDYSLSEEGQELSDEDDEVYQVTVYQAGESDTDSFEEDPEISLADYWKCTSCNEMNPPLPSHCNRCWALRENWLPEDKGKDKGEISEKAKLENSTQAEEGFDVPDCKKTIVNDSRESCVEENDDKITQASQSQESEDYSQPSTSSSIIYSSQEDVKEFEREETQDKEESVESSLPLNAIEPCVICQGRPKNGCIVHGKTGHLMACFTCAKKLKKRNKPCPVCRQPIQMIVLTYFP
Experiment [2] deals with Sentrin-specific protease 8 (Homo sapiens) (UniProt Q96LD8). Briefly: human SENP8 peptidase blockers, hit retest – biochemical, luminescence, single concentration, confirmation (AID 488912;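 active = mean inhibition across replicates above about 50%, limit read from the data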). Particulars: Recombinant SENP8, Z-RLRGG-aminoluciferin luminescence, 60 min; at 12.5 µM; stronger effect = higher value.
Chain of Sentrin-specific protease 8 (Homo sapiens) (Q96LD8 whole entry, looked up, the tested form may be a part): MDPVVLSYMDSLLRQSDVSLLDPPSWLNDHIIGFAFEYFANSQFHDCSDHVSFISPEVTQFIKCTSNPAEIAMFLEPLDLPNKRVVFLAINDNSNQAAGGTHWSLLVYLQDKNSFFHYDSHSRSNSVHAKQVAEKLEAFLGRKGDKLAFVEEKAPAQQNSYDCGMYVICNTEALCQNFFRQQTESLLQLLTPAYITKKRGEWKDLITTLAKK
Experiment [3] addresses Sentrin-specific protease 6 (Homo sapiens) (UniProt Q9GZR1). Briefly: inhibition of human SENP6 catalytic domain – biochemical, luminescence, single concentration, confirmation (AID 488915). The conditions noted are these: recombinant SENP6, Z-RLRGG-aminoluciferin luminescence; at 12.5 µM; stronger effect = higher value.
The target in experiment [4] is Sentrin-specific protease 7 (Homo sapiens) (UniProt Q9BQF6). In words: human SENP7 peptidase blockers, hit retest – biochemical, luminescence, single concentration, confirmation (AID 488917). Particulars: recombinant SENP7, Z-RLRGG-aminoluciferin luminescence, 40 min; at 12.5 µM; stronger effect = higher value.
Chain of Sentrin-specific protease 7 (Homo sapiens) (Q9BQF6 706-1050 limits assumed): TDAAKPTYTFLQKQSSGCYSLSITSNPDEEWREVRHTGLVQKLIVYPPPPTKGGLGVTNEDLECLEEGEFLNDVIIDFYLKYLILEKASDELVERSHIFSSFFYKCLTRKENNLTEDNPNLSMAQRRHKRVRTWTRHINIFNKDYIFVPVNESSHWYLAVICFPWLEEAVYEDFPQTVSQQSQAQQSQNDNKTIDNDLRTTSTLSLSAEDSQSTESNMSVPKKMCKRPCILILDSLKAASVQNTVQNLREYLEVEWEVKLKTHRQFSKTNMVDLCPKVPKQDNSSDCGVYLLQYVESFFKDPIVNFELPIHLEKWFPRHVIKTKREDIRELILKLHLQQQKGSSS
The target in experiment [5] is Caspase-3 (Homo sapiens) (UniProt P42574). In words: human caspase-3 activity blockade, out-of-family – biochemical, single concentration, selectivity assay for SENP inhibitor project, confirmation (AID 488918;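 active = mean inhibition above about 50%, limit read from the data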;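 also: plate controls were enzyme with DMSO for no effect and wells without caspase-3 for full effect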). The conditions noted are these: purified caspase-3, Z-DEVD-aminoluciferin luminescence, 60 min; at 12.5 µM; stronger effect = higher value.
Chain of Caspase-3 (Homo sapiens) (P42574 28-227 limits assumed): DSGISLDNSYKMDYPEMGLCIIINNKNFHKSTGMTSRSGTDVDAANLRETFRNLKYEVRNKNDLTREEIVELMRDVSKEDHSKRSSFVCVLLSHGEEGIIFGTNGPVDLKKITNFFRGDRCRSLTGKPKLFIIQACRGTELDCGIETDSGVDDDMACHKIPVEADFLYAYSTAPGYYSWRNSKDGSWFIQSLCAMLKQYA
Experiment [6] can be described thus: Ultra-Glo luciferase signal interference – biochemical, single concentration, SENP8 reaction pre-completed, artefact control for SENP inhibitor project, confirmation (AID 488919;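 active = mean inhibition above about 50% when retested at one dose, limit read from the data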;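 also: plate controls were DMSO wells with completed reaction for no effect and substrate without enzyme for full effect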). Particulars: Pre-incubated SENP8/Z-RLRGG-aminoluciferin, luciferase luminescence interference; at 12.5 µM; stronger effect = higher value.
A short description of experiment [7]: Brca1-Bard1 BiLC signal decrease – luminescence, single concentration, counter-screen for Mdm2/MdmX interaction inhibitor project, confirmation (AID 504668; call rule not given here). Particulars: Brca1/Bard1 bimolecular luciferase complementation counterscreen, at 8 µM, stronger effect = higher value. (In general: Counterscreens check selectivity or assay interference.)
The nature of experiment [8]: inhibition of PEG-3 promoter luciferase signal – cell-based, HeLa, luciferase reporter, single concentration, confirmation (AID 602417;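 active = at 20 µM dose, 40% or more inhibition averaged across four replicates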). Particulars: HeLa PEG-Prom luciferase reporter, luminescence, overnight; at 20 µM; stronger effect = higher value. (Reporter assays use an easily measured gene product as a stand-in for the process of interest.)
The nature of experiment [9]: HIF-2a driven luciferase blockers, single dose – luminescence, 786-0 RCC cells, confirmation (AID 651580;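 active = mean inhibition across four replicates of at least 40 percent at the single tested concentration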). Particulars: HIF-2a luciferase reporter luminescence, overnight, at 18.8 µM, stronger effect = higher value.
Experiment [10] in a line: HIF-1a luciferase reporter signal reduction – MiaPaCa-2 cells, single concentration, counter-screen for HIF-2a inhibitor project, confirmation (AID 651589;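 active = mean inhibition of the reporter signal across four replicates at the single tested dose of 50% or more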). Particulars: MiaPaCa-2 HIF-1a luciferase reporter, desferoxamine, overnight; at 18.8 µM; stronger effect = higher value.
For experiment [11], the target named is PEG-3 (UniProt Q6IN02). Briefly: inhibition of PEG-3 promoter-driven reporter – cell-based, HeLa, luciferase, CREF/GAPDH counter-screen panel, dose response (AID 624167). The conditions noted are these: CREF/GAPDH counter-screens; HeLa PEG-Prom luciferase reporter, overnight, run 1, dose range 1, at 100 µM (top of the series) unless noted.
Chain of PEG-3 (Q6IN02 whole entry, looked up): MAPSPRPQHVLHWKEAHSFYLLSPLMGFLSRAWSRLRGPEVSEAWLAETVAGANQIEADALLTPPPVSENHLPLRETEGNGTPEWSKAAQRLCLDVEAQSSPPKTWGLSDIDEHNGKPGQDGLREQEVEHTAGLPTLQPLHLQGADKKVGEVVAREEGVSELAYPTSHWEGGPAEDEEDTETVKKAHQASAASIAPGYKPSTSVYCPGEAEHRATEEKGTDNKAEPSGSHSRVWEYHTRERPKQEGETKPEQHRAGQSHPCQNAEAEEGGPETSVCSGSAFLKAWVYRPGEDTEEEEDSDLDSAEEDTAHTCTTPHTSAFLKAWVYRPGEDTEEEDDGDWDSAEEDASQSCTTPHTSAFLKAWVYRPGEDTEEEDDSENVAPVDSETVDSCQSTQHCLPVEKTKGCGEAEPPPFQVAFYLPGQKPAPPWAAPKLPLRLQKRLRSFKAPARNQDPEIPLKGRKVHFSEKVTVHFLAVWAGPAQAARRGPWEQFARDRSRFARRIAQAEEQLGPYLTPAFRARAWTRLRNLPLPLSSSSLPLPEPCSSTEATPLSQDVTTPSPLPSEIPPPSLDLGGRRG
The target in experiment [12] is PEG-3 (UniProt Q6IN02). Described as above. The conditions noted are these: CREF/GAPDH counter-screens; HeLa PEG-Prom luciferase reporter, overnight, run 2, dose range 1, at 100 µM (top of the series) unless noted.
Experiment [13] addresses Tumor necrosis factor receptor superfamily member 10B (Homo sapiens) (UniProt O14763). In words: viability loss of caspase-8 NB7 cells with TRAIL – with/without TRAIL, luminescence panel, confirmation (AID 651596; in the data active = activity above about 50%). Particulars: NB7 neuroblastoma + caspase-8, TRAIL sensitization, NB7 Caspase-8, with TRAIL, mean of runs, at 10 µM, stronger effect = higher value.
Assay in experiment [14]: as above
Particulars: NB7 neuroblastoma + caspase-8, without TRAIL, NB7 Caspase-8, without TRAIL, mean of runs, at 10 µM.

Experiment [15] has as its system Rat fibroblasts (CREF). In words: inhibition of PEG-3 promoter-driven reporter – cell-based, HeLa, luciferase, CREF/GAPDH counter-screen panel, dose response (AID 624167). Particulars: CREF/GAPDH counter-screens; run 1, dose range 1, at 100 µM (top of the series).
Experiment [16] relates to Rat fibroblasts (CREF). Described as above. The conditions noted are these: CREF/GAPDH counter-screens; run 2, dose range 1, at 100 µM (top of the series).
Experiment [17] addresses COP9 signalosome complex subunit 5 (Homo sapiens) (UniProt Q92905). Briefly: blockers of CSN-driven cullin deneddylation – biochemical, fluorescence polarization, single concentration, SCF-Nedd8OG substrate, confirmation (AID 720654; in the data active = inhibition above about 50%;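 also: 0% = DMSO with enzyme and 100% = no enzyme wells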). The conditions noted are these: Csn5 deneddylation of SCF-Nedd8OG, 90 min, at 16.6 µM, stronger effect = higher value. (In general: In fluorescence polarisation assays a small probe gives low polarisation when free and higher when bound to something large.)

In experiment [18] the target is 72 kDa type IV collagenase (Homo sapiens) (UniProt P08253). Briefly: human MMP-2 inhibitors, single-point check – biochemical, fluorescence, single concentration, counter-screen for CSN deneddylation inhibitor project, confirmation (AID 720655;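 active = corrected plate-normalized z-score of 5 or more, or -5 or less, or inhibition of 15% or more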;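 also: plate controls were DMSO wells with enzyme for no effect and buffer wells lacking MMP-2 for full effect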). Particulars: recombinant MMP-2, FRET substrate fluorescence, 60 min; at 16.6 µM.
Chain of 72 kDa type IV collagenase (Homo sapiens) (P08253 whole entry, looked up): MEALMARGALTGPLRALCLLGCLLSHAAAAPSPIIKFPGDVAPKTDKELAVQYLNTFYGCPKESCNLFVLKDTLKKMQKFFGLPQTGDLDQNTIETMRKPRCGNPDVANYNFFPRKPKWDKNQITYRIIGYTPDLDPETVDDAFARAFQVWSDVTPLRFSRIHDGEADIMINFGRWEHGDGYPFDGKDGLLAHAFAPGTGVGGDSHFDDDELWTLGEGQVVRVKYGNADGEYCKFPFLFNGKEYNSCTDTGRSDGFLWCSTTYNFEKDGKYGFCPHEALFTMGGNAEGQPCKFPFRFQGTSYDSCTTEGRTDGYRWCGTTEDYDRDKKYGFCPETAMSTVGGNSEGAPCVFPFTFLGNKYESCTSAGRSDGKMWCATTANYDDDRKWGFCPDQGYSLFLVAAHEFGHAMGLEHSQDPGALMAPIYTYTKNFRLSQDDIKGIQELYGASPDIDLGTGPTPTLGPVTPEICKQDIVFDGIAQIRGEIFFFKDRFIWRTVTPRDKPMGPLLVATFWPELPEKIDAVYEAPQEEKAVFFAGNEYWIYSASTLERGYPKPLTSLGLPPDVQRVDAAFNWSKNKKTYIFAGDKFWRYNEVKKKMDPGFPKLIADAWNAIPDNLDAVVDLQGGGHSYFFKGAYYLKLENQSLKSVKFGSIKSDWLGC
The target of experiment [19] is Prothrombin (Bos taurus) (UniProt P00735). In words: thrombin cleavage blockers, FP readout – biochemical, fluorescence polarization, single concentration, counter-screen for CSN deneddylation inhibitor project, confirmation (AID 720656;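 active = inhibition at or above a set limit, with a fluorescence interference ratio between 0.5 and a set maximum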). Particulars: bovine thrombin cleavage of Ub4-pepOG, at 16.6 µM, stronger effect = higher value.
Chain of Prothrombin (Bos taurus) (P00735 whole entry, looked up): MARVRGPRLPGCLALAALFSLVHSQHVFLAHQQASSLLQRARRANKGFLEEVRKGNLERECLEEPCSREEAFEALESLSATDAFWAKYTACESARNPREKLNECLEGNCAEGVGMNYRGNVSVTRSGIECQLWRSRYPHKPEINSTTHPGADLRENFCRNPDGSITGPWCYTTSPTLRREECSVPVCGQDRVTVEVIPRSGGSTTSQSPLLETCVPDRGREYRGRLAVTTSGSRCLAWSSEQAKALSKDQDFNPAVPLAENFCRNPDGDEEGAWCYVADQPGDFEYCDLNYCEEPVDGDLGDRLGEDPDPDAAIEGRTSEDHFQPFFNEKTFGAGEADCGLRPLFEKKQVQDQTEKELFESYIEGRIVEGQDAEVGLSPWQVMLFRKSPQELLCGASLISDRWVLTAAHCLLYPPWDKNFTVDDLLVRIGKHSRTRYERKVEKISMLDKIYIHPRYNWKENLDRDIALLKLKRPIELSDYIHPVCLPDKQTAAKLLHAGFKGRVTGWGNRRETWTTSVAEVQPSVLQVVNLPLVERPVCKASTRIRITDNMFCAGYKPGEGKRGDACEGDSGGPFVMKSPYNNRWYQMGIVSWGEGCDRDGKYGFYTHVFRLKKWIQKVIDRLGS
A short description of experiment [20]: NF-kB reporter suppression in CF airway cells – cell-based, GFP fluorescence, single concentration, confirmation (AID 602472; in the data active = inhibition above about 40%;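 also: stimulus PAF is a Pseudomonas aeruginosa filtrate and not platelet activating factor; plate controls were DMSO wells with stimulus for no effect and unstimulated DMSO wells for full effect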). Particulars: KKLEB CF airway cells, PAF-induced NF-kB-GFP fluorescence, overnight; at 5 µM; stronger effect = higher value.
Experiment [21] is described as follows: NFkB reporter suppression in cystic fibrosis bronchial cells – cell-based, uHTS hits, panel, cytotoxicity readout, dose response (AID 624344). Particulars: CF bronchial epithelial cells, PAF-induced NFkB reporter inhibition, with PAF, run 1; at 79 µM (top of the series) unless noted.
Assay in experiment [22]: as above
The conditions noted are these: CF bronchial epithelial cells, PAF-induced NFkB reporter inhibition, with PAF, run 2; at 79 µM (top of the series) unless noted.

A short description of experiment [23]: apoptosome-driven caspase-3 activation blockers – biochemical, fluorescence, DEVD-Rh110, 20 µM, confirmation (AID 504614;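 active = mean inhibition of at least 40% at 20 µM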;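 also: plate controls were DMSO wells for no effect and DEVD-CHO caspase inhibitor control wells for full effect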). The conditions noted are these: reconstituted apoptosome, caspase-3 DEVD-Rh110 fluorescence; at 20 µM; stronger effect = higher value.
Experiment [24] can be described thus: detection-step artefacts after completed caspase reaction – biochemical, fluorescence, Rh110, 20 µM, artefact control for Apaf-1 inhibitor project, confirmation (AID 504615;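 active = signal rise of 40% or more at 20 µM, treated as a fluorescence artifact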). Particulars: quenched caspase reaction, at 20 µM, stronger effect = higher value.
A short description of experiment [25]: fluorescence interference of Apaf-1 inhibitor hits, dose response, artefact control for Apaf-1 inhibitor project (AID 588538; call rule not given here). The conditions noted are these: fluorescence interference counterscreen, Apaf-1 assay format.

Structures are written as SMILES. The list shows a part of the results. Activity calls are given as the source filed them.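 The calls were made as follows, unless noted: active = mean inhibition above about 50% in the one-dose retest (limit read from the data); inactive = the rest.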

Chain of Tumor necrosis factor receptor superfamily member 10B (Homo sapiens) (O14763 whole entry, looked up): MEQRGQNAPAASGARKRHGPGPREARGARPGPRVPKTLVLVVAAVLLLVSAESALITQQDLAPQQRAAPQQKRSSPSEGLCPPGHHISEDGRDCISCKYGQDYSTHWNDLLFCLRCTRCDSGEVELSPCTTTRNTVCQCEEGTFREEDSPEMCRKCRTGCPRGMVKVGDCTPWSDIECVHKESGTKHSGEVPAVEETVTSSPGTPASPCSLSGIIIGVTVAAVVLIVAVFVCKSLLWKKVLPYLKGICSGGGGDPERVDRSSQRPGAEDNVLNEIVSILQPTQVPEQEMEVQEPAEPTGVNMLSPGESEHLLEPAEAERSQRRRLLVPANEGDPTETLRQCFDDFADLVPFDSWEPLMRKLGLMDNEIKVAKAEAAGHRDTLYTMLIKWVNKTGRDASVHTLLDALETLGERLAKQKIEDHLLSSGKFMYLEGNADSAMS
Chain of Sentrin-specific protease 6 (Homo sapiens) (Q9GZR1 628-1112 limits assumed): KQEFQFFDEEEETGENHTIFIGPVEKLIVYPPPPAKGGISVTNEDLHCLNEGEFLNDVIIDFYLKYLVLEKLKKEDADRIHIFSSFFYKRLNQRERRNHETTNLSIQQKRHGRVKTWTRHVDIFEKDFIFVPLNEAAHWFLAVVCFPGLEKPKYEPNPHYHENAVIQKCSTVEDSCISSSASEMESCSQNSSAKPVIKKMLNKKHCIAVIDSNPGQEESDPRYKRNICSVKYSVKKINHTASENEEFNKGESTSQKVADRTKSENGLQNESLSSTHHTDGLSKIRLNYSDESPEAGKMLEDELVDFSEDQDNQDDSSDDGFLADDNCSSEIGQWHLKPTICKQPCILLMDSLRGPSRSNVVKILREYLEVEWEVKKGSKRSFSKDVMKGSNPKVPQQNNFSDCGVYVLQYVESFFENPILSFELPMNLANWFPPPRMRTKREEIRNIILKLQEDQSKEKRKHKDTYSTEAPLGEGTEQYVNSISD
Chain of COP9 signalosome complex subunit 5 (Homo sapiens) (Q92905 whole entry, looked up, one chain of several): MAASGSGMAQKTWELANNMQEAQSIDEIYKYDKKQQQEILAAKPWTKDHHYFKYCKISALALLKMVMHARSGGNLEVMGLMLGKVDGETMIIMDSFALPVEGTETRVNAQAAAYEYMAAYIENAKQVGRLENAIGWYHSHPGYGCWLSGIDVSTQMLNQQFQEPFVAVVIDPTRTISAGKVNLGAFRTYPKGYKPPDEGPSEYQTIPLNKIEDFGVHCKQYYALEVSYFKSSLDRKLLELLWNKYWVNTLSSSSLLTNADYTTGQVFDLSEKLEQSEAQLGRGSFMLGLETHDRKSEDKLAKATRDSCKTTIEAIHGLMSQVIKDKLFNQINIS

As a reminder, the inhibition is the drop in the measured response relative to a control, in per cent. Consider `CCOC(=O)c1c(-c2cccc(C)c2)csc1NC(=O)c1c(-c2ccccc2)noc1C`, for which the inhibition in experiment [1] is 101% (active).

As for `Cc1ccsc1C(=O)OCC(=O)c1cc(C)n(CC2CCCO2)c1C` (centres undefined), the inhibition was 35.3% (inactive) in [2]; 97.2% (active) in experiment [3]; 102% (active) in [4]; 96.7% (active) in experiment [5]; 58.8% (active) in experiment [6]; 28.9% (active) in experiment [7]. Moreover, the inhibition in experiment [8] was 80.8% (active); in [9], 65.9% (active); in experiment [10], 80.2% (active); in [11], 96.8%; in experiment [12], 92.7%. The activity stood at 74.5% in experiment [13] and 68.1% in experiment [14].

Consider `O=C(Nc1ccn(Cc2ccccc2)n1)c1n[nH]c([N+](=O)[O-])c1Cl`, for which the inhibition in experiment [2] was 96.4% (active); in [3] it was 97.3% (active); in experiment [4], 102% (active); in [5] it was 96.2% (active); in experiment [6], 96.7% (active). Further, the figures for the activity in [13] and in [14] were 64.8% and 63%, respectively.

For `Cc1ccc2nc(-c3ccc(Br)cc3)cn2c1`, the inhibition in [2] is 7.3% (inactive); in experiment [3] it was 34.4% (inactive); in [4], 70% (active); in experiment [5], 51.5% (active); in experiment [6] it was -8.6% (inactive); in experiment [8] it was 49.5% (active). Further, the inhibition in experiment [11] turned out to be 101%; in experiment [12] it was 88.9%; in [15], 93.6%; in experiment [16], 85.5%.

As to `COc1cc(/C=C(\C#N)c2nc3ccccc3[nH]2)ccc1O`, the inhibition is 95.1% (active) in experiment [2]; 95.1% (active) in [3]; 101% (active) in [4]; 93.4% (active) in [5]; 66.5% (active) in [6]; 78.1% (active) in experiment [17]. Moreover, the values for the inhibition in [18] and in experiment [19] were -18.3% (inactive) and 62.2% (active), respectively.

With `CCOC(=O)/C=C/C(=O)OCC(=O)NC(c1ccccc1)c1ccccc1`, in experiment [1], the inhibition was 99.7% (active).

Regarding `O=C(Nc1nnc(S(=O)(=O)N2CCCCCC2)s1)c1cccc(Br)c1`, the inhibition in experiment [2] is 42.1% (inactive); in experiment [3], 31.9% (inactive); in [4], 21.7% (inactive); in experiment [5], 28.6% (inactive); in experiment [6], 29.4% (inactive); in [20], 77.4% (active). Further, the inhibition was 83% in [21] and 68.3% in experiment [22].

As a reminder, the IC50 is the concentration that gives 50% inhibition. For the compound `Clc1ccc(C2=CSC3=Nc4cccc5cccc(c45)N23)cc1`, the inhibition in experiment [2] was 1.7% (inactive); in experiment [3], 55.9% (active); in experiment [4], 7.2% (inactive); in [5], -5.7% (inactive); in experiment [6] it was -2.1% (inactive); in experiment [23] it was 62.8% (active). Moreover, the activation (fluorescence interference) in [24] is -1.7% (inactive). Also, the IC50 in experiment [25] is > 100 µM (inactive).

For the compound `c1c2c(cc3sc(N4CCCCC4)nc13)OCCO2`, the inhibition in [2] was 97% (active); in experiment [3] it was 98.6% (active); in experiment [4], 103% (active); in [5] it was 97.5% (active); in experiment [6], 52.1% (active); in [8], 37.5% (inactive).

As to `COc1ccc(-c2cn3ccsc3n2)cc1`, the inhibition in experiment [2] was 55.5% (active); in [3], 51.2% (active); in [4], 81.3% (active); in experiment [5] it was 74.4% (active); in [6], 56.3% (active). The activity in experiment [13] came to 64.2%; in [14] it was 54.6%.
